Growth data for 7 compounds are collected here from PubChem BioAssay (NCI).

“And” between values parts separate entries of the source, which are not always exact repeats. Equal entries are not always repeated. This is part of a sample that, as a whole, favours compounds with a hit. Of some 83,000 tested, about 20% had one in any assay.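 Treatment: one concentration, 48 hours, 96-well format. Scoring: percent growth, with anything below 10 considered active.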 The source made the active and inactive calls.

Some test systems named below: K-562 leukemia; MALME-3M melanoma; MDA-MB-231 breast; RXF 393 renal; SF-268 CNS; SF-295 CNS; SF-539 CNS; UACC-257 melanoma; M14 melanoma; HCT-15 colon; HT29 colon; SNB-19 CNS; U251 CNS; PC-3 prostate; SK-MEL-5 melanoma; UACC-62 melanoma; LOX IMVI melanoma; SK-MEL-28 melanoma; SK-MEL-2 melanoma; SNB-75 CNS.
Common to all, as to test: NCI-60 one-dose screen, 48 h (100 = growth as untreated, 0 = no growth, -100 = all killed)

As for `BrC/C=C/C[P+](c1ccccc1)(c1ccccc1)c1ccccc1`, the growth in the test on K-562 leukemia (10 µM) was 17.5% (inactive); with MALME-3M melanoma (10 µM), 60.6% (inactive); in the test on MDA-MB-231 breast (10 µM), 77.4% (inactive); in the test on RXF 393 renal (10 µM), 81.8% (inactive); with SF-268 CNS (10 µM), 58.7% (inactive); with SF-295 CNS (10 µM), 38.2% (inactive). The growth in the test with SF-539 CNS (10 µM) is 10% (inactive); in the test with UACC-257 melanoma (10 µM) it was 47.9% (inactive); with M14 melanoma (10 µM), 49.9% (inactive); in the test on HCT-15 colon (10 µM) it was 37.3% (inactive); with HT29 colon (10 µM), 60% (inactive); with SNB-19 CNS (10 µM) it was 46.6% (inactive). For the same compound, the growth was 18.2% (inactive) in the test on U251 CNS (10 µM); 22.4% (inactive) with PC-3 prostate (10 µM); 53.9% (inactive) with SK-MEL-5 melanoma (10 µM); 52.8% (inactive) with UACC-62 melanoma (10 µM); 2.3% (active) in the test with LOX IMVI melanoma (10 µM); 53.2% (inactive) in the test with SK-MEL-28 melanoma (10 µM). Moreover, in the test on SK-MEL-2 melanoma (10 µM), the growth is 78.7% (inactive).
Turning to `S=c1[nH]nc(Cc2ccccc2)c(=S)[nH]1`, the growth in the test with K-562 leukemia (10 µM) was 94.6% (inactive); in the test with MALME-3M melanoma (10 µM) it was 98.3% (inactive); with MDA-MB-231 breast (10 µM), 113% (inactive); with RXF 393 renal (10 µM), 103% (inactive); in the test on SF-268 CNS (10 µM), 90.3% (inactive); in the test with SF-295 CNS (10 µM), 99.8% (inactive). For the same compound, the growth with SF-539 CNS (10 µM) was 102% (inactive); in the test with UACC-257 melanoma (10 µM), 102% (inactive); in the test with M14 melanoma (10 µM), 101% (inactive); in the test with HCT-15 colon (10 µM), 102% (inactive); in the test on HT29 colon (10 µM), 97.4% (inactive); with SNB-75 CNS (10 µM), 92.8% (inactive). Also, the growth with SNB-19 CNS (10 µM) is 109% (inactive); with U251 CNS (10 µM), 100% (inactive); in the test on PC-3 prostate (10 µM), 89.1% (inactive); in the test on SK-MEL-5 melanoma (10 µM) it was 110% (inactive); in the test with UACC-62 melanoma (10 µM), 110% (inactive); in the test with LOX IMVI melanoma (10 µM) it was 94.4% (inactive). Besides, the growth is 114% (inactive) with SK-MEL-28 melanoma (10 µM) and 104% (inactive) with SK-MEL-2 melanoma (10 µM).
As to `COc1ccc2c(C)cc(N/N=C/c3sccc3C)nc2c1`, the growth in the test on UACC-62 melanoma (100 µM) was -100% (active).
Turning to `CCCCCCCCCCCCCCCCCN`, the growth in the test with K-562 leukemia (10 µM) is 103% (inactive); with MALME-3M melanoma (10 µM), 98% (inactive); with MDA-MB-231 breast (10 µM), 93% (inactive); with RXF 393 renal (10 µM) it was 98.7% (inactive); in the test with SF-268 CNS (10 µM), 113% (inactive); with SF-295 CNS (10 µM), 99.1% (inactive). Also, the growth was 94.2% (inactive) in the test on SF-539 CNS (10 µM); 99.2% (inactive) with UACC-257 melanoma (10 µM); 104% (inactive) in the test with M14 melanoma (10 µM); 104% (inactive) with HCT-15 colon (10 µM); 98.9% (inactive) in the test with HT29 colon (10 µM); 92.6% (inactive) with SNB-75 CNS (10 µM). Further, the growth is 102% (inactive) with SNB-19 CNS (10 µM); 96.3% (inactive) in the test on U251 CNS (10 µM); 92.3% (inactive) with PC-3 prostate (10 µM); 103% (inactive) with SK-MEL-5 melanoma (10 µM); 102% (inactive) with UACC-62 melanoma (10 µM); 102% (inactive) with LOX IMVI melanoma (10 µM). Moreover, the growth in the test with SK-MEL-28 melanoma (10 µM) is 101% (inactive); in the test with SK-MEL-2 melanoma (10 µM), 110% (inactive).
Take `Nc1ccc2cc(Br)c3ccccc3c2c1`: the growth is 31.7% (inactive) in the test on K-562 leukemia (10 µM); 97.8% (inactive) in the test on MALME-3M melanoma (10 µM); 4.19% (active) with RXF 393 renal (10 µM); 68.9% (inactive) with SF-268 CNS (10 µM); 21% (inactive) in the test on SF-295 CNS (10 µM); 47.9% (inactive) in the test with SF-539 CNS (10 µM). In addition, the growth in the test on UACC-257 melanoma (10 µM) is 90.1% (inactive); in the test on M14 melanoma (10 µM), 78.5% (inactive); in the test with HCT-15 colon (10 µM), 33.2% (inactive); in the test with HT29 colon (10 µM), 87.9% (inactive); in the test with SNB-75 CNS (10 µM) it was 50% (inactive); with SNB-19 CNS (10 µM), 56.3% (inactive). The growth is 65.6% (inactive) in the test with U251 CNS (10 µM); 65.2% (inactive) with PC-3 prostate (10 µM); 75.3% (inactive) in the test with SK-MEL-5 melanoma (10 µM); 73.8% (inactive) with UACC-62 melanoma (10 µM); 80.8% (inactive) with SK-MEL-28 melanoma (10 µM); 103% (inactive) with SK-MEL-2 melanoma (10 µM).
As to `N#C/C(=C1C=C/C(=N\O)C(Cl)=C\1)c1ccccc1`, the growth with K-562 leukemia (10 µM) was 20.9% (inactive); in the test on MALME-3M melanoma (10 µM), 58.7% (inactive); with MDA-MB-231 breast (10 µM) it was 20.6% (inactive); in the test on RXF 393 renal (10 µM) it was 43.9% (inactive); in the test on SF-268 CNS (10 µM), 27% (inactive); in the test with SF-295 CNS (10 µM), -32.2% (active). Further, the growth in the test with SF-539 CNS (10 µM) is 2.46% (active); with M14 melanoma (10 µM), 46% (inactive); with HCT-15 colon (10 µM) it was 22.2% (inactive); in the test with HT29 colon (10 µM), 23% (inactive); in the test on SNB-75 CNS (10 µM), 59.4% (inactive); in the test on SNB-19 CNS (10 µM) it was 80.5% (inactive). The growth with PC-3 prostate (10 µM) is 14.5% (inactive); in the test on SK-MEL-5 melanoma (10 µM), 46.8% (inactive); in the test with UACC-62 melanoma (10 µM), 26.2% (inactive); with LOX IMVI melanoma (10 µM) it was 1.14% (active); in the test with SK-MEL-28 melanoma (10 µM), 68.9% (inactive).
As for `O=c1[nH]cc(F)c(=O)[nH]1`, the growth is 64.6% (inactive) and 69.4% (inactive) with K-562 leukemia (10 µM); 42.3% (inactive) in the test on K-562 leukemia (25 µM); 41.5% (inactive) in the test with K-562 leukemia (50 µM); 53.1% (inactive) and 69.9% (inactive) with MALME-3M melanoma (10 µM); 58.2% (inactive) with MALME-3M melanoma (25 µM); 53.7% (inactive) with MALME-3M melanoma (50 µM). Also, the growth in the test with MDA-MB-231 breast (10 µM) was 96.2% (inactive) and 84.6% (inactive); in the test with MDA-MB-231 breast (25 µM) it was 78.1% (inactive); with MDA-MB-231 breast (50 µM) it was 77.2% (inactive); with RXF 393 renal (10 µM), 63.4% (inactive) and 10.7% (inactive); with RXF 393 renal (25 µM) it was 34.3% (inactive); with RXF 393 renal (50 µM) it was 54.4% (inactive). For the same compound, the growth in the test with SF-268 CNS (10 µM) was 81.3% (inactive) and 91.9% (inactive); in the test with SF-268 CNS (25 µM), 59% (inactive); in the test on SF-268 CNS (50 µM), 47.7% (inactive); in the test on SF-295 CNS (10 µM) it was 77% (inactive) and 100% (inactive); in the test on SF-295 CNS (25 µM) it was 69.1% (inactive); with SF-295 CNS (50 µM) it was 90.5% (inactive). Further, the growth is -0.0094% (active) and -4.58% (active) with SF-539 CNS (10 µM); -19.6% (active) with SF-539 CNS (25 µM); 22.8% (inactive) with SF-539 CNS (50 µM); 73.1% (inactive) and 22.6% (inactive) with UACC-257 melanoma (10 µM); 19.5% (inactive) in the test with UACC-257 melanoma (25 µM); 53.5% (inactive) in the test with UACC-257 melanoma (50 µM). The growth with M14 melanoma (10 µM) was 64% (inactive) and 28.9% (inactive); with M14 melanoma (50 µM), 42.4% (inactive); with HCT-15 colon (10 µM) it was 48.1% (inactive) and 51.4% (inactive); with HCT-15 colon (25 µM) it was 26.5% (inactive); in the test on HCT-15 colon (50 µM) it was 37.8% (inactive); in the test on HT29 colon (10 µM), 43.6% (inactive) and 42.6% (inactive). For the same compound, the growth is 27.1% (inactive) in the test on HT29 colon (25 µM); 31.4% (inactive) in the test on HT29 colon (50 µM); 73.5% (inactive) and 90.2% (inactive) with SNB-75 CNS (10 µM); 65.9% (inactive) in the test on SNB-75 CNS (25 µM); 63.8% (inactive) with SNB-75 CNS (50 µM); 75.7% (inactive) and 83.3% (inactive) in the test on SNB-19 CNS (10 µM). In addition, the growth with SNB-19 CNS (25 µM) was 65.9% (inactive); in the test on SNB-19 CNS (50 µM), 66.7% (inactive); in the test with U251 CNS (10 µM), 74.7% (inactive) and 78.7% (inactive); in the test with U251 CNS (25 µM), 50.3% (inactive); in the test with U251 CNS (50 µM), 61.1% (inactive); with PC-3 prostate (10 µM) it was 73.6% (inactive) and 75.1% (inactive). In addition, the growth in the test on PC-3 prostate (25 µM) was 58.2% (inactive); in the test with PC-3 prostate (50 µM), 64.8% (inactive); in the test with SK-MEL-5 melanoma (10 µM), 45.5% (inactive) and -28.2% (active); in the test on SK-MEL-5 melanoma (25 µM), 33.7% (inactive); in the test with SK-MEL-5 melanoma (50 µM), 59.5% (inactive); in the test on UACC-62 melanoma (10 µM), 51.9% (inactive) and 48.4% (inactive). Besides, the growth in the test with UACC-62 melanoma (25 µM) is 39.7% (inactive); in the test on UACC-62 melanoma (50 µM), 54% (inactive); in the test with LOX IMVI melanoma (10 µM) it was 41.7% (inactive) and 51% (inactive); in the test on LOX IMVI melanoma (25 µM), 30.4% (inactive); in the test with LOX IMVI melanoma (50 µM), 35.7% (inactive); with SK-MEL-28 melanoma (10 µM), 62.2% (inactive). Also, the growth was 50.9% (inactive) in the test with SK-MEL-28 melanoma (50 µM); 71.4% (inactive) and 106% (inactive) in the test with SK-MEL-2 melanoma (10 µM); 95.5% (inactive) in the test with SK-MEL-2 melanoma (25 µM); 73% (inactive) with SK-MEL-2 melanoma (50 µM).
